From ChEMBL document CHEMBL4888484, “Replenishing the malaria drug discovery pipeline: Screening and hit evaluation of the MMV Hit Generation Library 1 (HGL1) against asexual blood stage Plasmodium falciparum ,using a nano luciferase reporter read-out” (2022)
Out of some 150,000 compounds screened, about 540 (0.36%) showed an effect of 50% or more. For the sample, strong results were picked, then their nearest neighbours and some compounds at random.

Each compound was assayed on Plasmodium falciparum (assay: Primary screen in NF54 nanoGlo assay, in single point, at 2uM, 72h; a lower Z score goes with more inhibition). Details: timepoint 72 hour.
Assay type: functional, Erythrocyte

| SMILES | % Inhibition | Z score |
| --- | --- | --- |
| C#CCn1cnc(-c2ccccc2)c1NC(=O)CCc1ccc(C(C)C)cc1 | -7% | 0.8 |
| Fc1cccnc1N1CCOC2(CCC2)C1 | -15% | 1.72 |
| COc1ccc(Cn2nnc3cc(C(=O)Nc4ccc(C)cc4C)ccc32)cc1 | -2% | 0.34 |
| NC(=O)c1ccccc1NC(=O)C1CCN(c2cc(N3CCCC3)ncn2)CC1 | 7% | -1.36 |
| O[C@@H](CN1CCC(c2ccn[nH]2)CC1)C(F)(F)F | 27% | -3.09 |
| COc1ccc(Cl)cc1C(=O)Nc1ccnn1C[C@H]1CCOC1 | 3% | -0.37 |
| COCCCNC(=O)c1ccc(CN2C(=O)CCn3nccc32)cc1 | 13% | -1.46 |
| CCCCCc1c(C)nc2[nH]n(-c3ccccc3)c(=O)c2c1O | 34% | 2.26 |
| COc1ncnc2c1CN(C(=O)NCC1(Cc3ccccc3)CCC1)CC2 | 29% | 1.68 |
| N[C@@H]1CCN(C(=O)c2cccnc2Oc2cccc(Br)c2)C1 | -12% | 1.38 |
| Cc1c(-c2cnn(C)c2)cc(C#N)n1C(F)F | -7% | 1.32 |
| CCOC(=O)N1CC[C@H](NC2(c3cc(F)ccc3F)CC2)C1 | -9% | 1.36 |
| COc1nc(NCC2CCN(CC(C)C)CC2)ncc1F | -2% | 0.24 |
| COc1ccc2c(/C=C/c3cc[n+](C)cc3)cn(Cc3ccccc3)c2c1 | 68% | -6.36 |
| Cc1c(C2=NO[C@H]3C(=O)N(c4ccc(Cl)cc4)C(=O)[C@@H]23)cnn1C | -7% | 1 |
| CC1(C#N)CCN(Cc2cc(C(C)(C)C)[nH]n2)CC1 | 4% | -0.56 |
| O=C(Cn1nnc2ccccc21)c1ccccc1 | -12% | 1.78 |
| Cc1cc(=O)[nH]c(-n2nc(C3CC3)cc2NC(=O)c2ccc(C(C)(C)C)cc2)n1 | 57% | -4.8 |
| COc1cc(C)c(-c2ccc(C(=O)N3CCCCCC3)cc2)cn1 | -10% | 1.56 |
| CCS(=O)(=O)Nc1ccnn1[C@@H](C)C1CC1 | 3% | -0.45 |
| COc1ccc(-c2oc(C)c(C)[n+]2[O-])cc1OC | 71% | 0.43 |

| SMILES | % Inhibition | Z score |
| --- | --- | --- |
| Cc1ccc(N2COc3cc4c(cc3C2)OCO4)cc1C | -10% | 1.51 |
| COc1ccc(CN2CC[C@@H]3C(=O)NCCCCCCN(Cc4ccncc4)[C@@H]3C2)cc1Cn1ccnc1 | 59% | -7.78 |
| O=C(CNC(=O)NC1CC1)NCCc1cc(F)cc2c1OCOC2 | -2% | 0.2 |
| O=C(Nc1cccc2cccnc12)c1ccccn1 | 79% | -8.04 |
| COc1ccc2c(c1)[n+](CC(=O)c1ccc(-c3ccc(Br)cc3)cc1)c(CO)n2C | 70% | -5.57 |
| CN(CC(C)(CO)CO)C(=O)c1ccsc1 | 6% | -0.9 |
| CN(C(=O)C(C)(C)Nc1ncc(C(F)(F)F)cc1Cl)c1ccc(Cl)cc1 | 59% | -7.64 |
| CC(C)n1ccnc1[C@H]1CCCN(C(=O)c2cnc3c(c2)CCCC3)C1 | 3% | -0.26 |
| Cc1cc(CN(C)C(=O)[C@H]2CC(=O)N(c3ccccc3)C2)no1 | -3% | 0.62 |
| Cc1ccc(CNC(=O)[C@]2(C)CCC(=O)N2CCCc2ccccc2)cc1 | -16% | 1.5 |
| c1ccc(COC[C@H](Nc2ncnc3ccccc23)c2ccccc2)cc1 | -12% | 1.08 |
| O=C(Cc1ccccc1Cl)N1CC[C@H](Oc2ccc3ccccc3n2)C1 | -5% | 0.96 |
| COc1ccc(-c2nccn3cc(C(=O)N4CCCC4)nc23)cc1 | 26% | -2.95 |
| Cc1ccc2[nH]c(-c3cc4n(n3)CCN(C(=O)N3CCN(C)CC3)C4)nc2c1 | -6% | 0.7 |
| c1ccc2oc(-c3nc(C4CC4)n[nH]3)cc2c1 | -12% | 1.37 |
| COC(=O)c1cc(OC)ccc1-c1cccc(C(=O)N2CCNC[C@@H]2C)c1 | -17% | 1.67 |
| Cc1ccc(S(=O)(=O)c2c(NS(=O)(=O)c3ccc(F)cc3)n(C[C@H]3CCCO3)c3nc4ccccc4nc23)cc1 | 6% | -0.71 |
| Cc1cccc(Cc2c(C)nn(-c3nc(C)cc(C)n3)c2O)c1 | 36% | 2.2 |
| Oc1ccccc1CNc1cccc2cccnc12 | 96% | -8.95 |
| CN1CCN(c2cc(N3CCN(C(=O)Cc4ccccc4)CC3)ncn2)CC1 | -10% | 0.91 |
